Results from PubChem BioAssay (EPA / NIEHS).
The source made the active and inactive calls. Rule for the calls: active = hit-call score of the fitted dose curve at least 0.9, where 1 is the maximum; inactive = score below 0.9.

Assays:
[1] = BSK_3C_SRB: Viability Assessment in the BioMAP Diversity Plus: 3C Assay (AID 2283023); conditions: primary human endothelial cells (HUVEC);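 note: fitted both ways against DMSO so a hit may be signal rise or drop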
In short: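 Human umbilical vein endothelial cells in the 3C system, treated 24 h. Total protein measured by 0.1% sulforhodamine B staining after 10% TCA fixation, read at 560 nm; bidirectional fit versus DMSO.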

[2] = read-out: Matrix Metallopeptidase 1 (MMP1), MMP1 (gene 4312); experiment: BSK_BE3C_MMP1: BioMAP Diversity Plus: BE3C Assay for Matrix Metallopeptidase 1 (MMP1) Biomarker Activity (AID 2283024); conditions: primary human bronchial epithelial cells; actives raise or lower the signal
In short: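 Human bronchial epithelial cells (BE3C system) exposed to compound for 24 h; MMP1 then quantified by ELISA. Activity was fitted in both directions relative to DMSO.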

[3] = BSK_3C_Vis: BioMAP Diversity Plus: 3C Assay for Morphology Visualization (AID 2283025); conditions: primary human endothelial cells (HUVEC);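 note: fitted both ways so gain or loss versus DMSO counts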;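 for AC50: light microscopy image of cell morphology used as background control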
In short: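 Chemicals were added to primary human umbilical vein endothelium, cells were incubated 24 h, and morphology was then visualized by light microscopy. Gain or loss of signal was fitted bidirectionally relative to DMSO.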

[4] = BSK_4H_SRB: Viability Assessment in the BioMAP Diversity Plus: 4H Assay (AID 2283027); conditions: primary human endothelial cells (HUVEC);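 note: cells exposed to compound for 24 h before staining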;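 for AC50: curves fitted both ways versus DMSO so AC50 may be loss or gain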
In short: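 Human umbilical vein endothelial cells, 24 h after chemical dosing; total protein measured by 0.1% sulforhodamine B staining after 10% TCA fixation, read at 560 nm. Bidirectional fitting against DMSO.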

[5] = BSK_BE3C_SRB: Viability Assessment in the BioMAP Diversity Plus: BE3C Assay (AID 2283028); conditions: primary human bronchial epithelial cells;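 for AC50: fitted both ways so AC50 may mark signal gain or loss versus DMSO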
In short: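 Human bronchial epithelial primary cells in confluent culture, 24 h after chemical dosing; total protein by 0.1% SRB staining after 10% TCA fixation, read at 560 nm. Bidirectional fitting versus DMSO baseline.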

[6] = read-out: Thrombomodulin, THBD (gene 7056); experiment: BSK_3C_Thrombomodulin: BioMAP Diversity Plus: 3C Assay for Thrombomodulin Biomarker Activity (AID 2283029); conditions: primary human endothelial cells (HUVEC); actives raise or lower the signal
In short: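 Read-out is ELISA of thrombomodulin on human umbilical vein endothelium 24 h after chemical dosing. Gain or loss of signal is scored relative to DMSO. Overt cytotoxicity is checked in parallel cultures by sulforhodamine B staining.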

[7] = read-out: Urokinase-type plasminogen activator receptor (uPAR), PLAUR (gene 5329); experiment: BSK_4H_uPAR: BioMAP Diversity Plus: 4H Assay for Urokinase-type plasminogen activator receptor (uPAR) Biomarker Activity (AID 2283030); conditions: primary human endothelial cells (HUVEC); actives raise or lower the signal
In short: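 Human umbilical vein endothelial cells in the 4H system, 24 h after chemical dosing. Cell-surface uPAR measured by ELISA, fitted in both directions versus DMSO; cytotoxicity checked by SRB total protein in parallel cultures.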

[8] = read-out: Vascular endothelial growth factor receptor 2 (Homo sapiens) (UniProt P35968); experiment: BSK_4H_VEGFRII: BioMAP Diversity Plus: 4H Assay for Vascular endothelial growth factor receptor 2 (VEGFR2) Biomarker Activity (AID 2283031); conditions: primary human endothelial cells (HUVEC); actives raise or lower the signal;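 for AC50: cell-surface VEGFR2 protein level quantified by ELISA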
In short: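 Primary human umbilical vein endothelial cells (4H system), 24 h exposure; cell-surface VEGFR2 measured by ELISA. Bidirectional fitting versus DMSO; cytotoxicity checked in parallel by SRB total-protein staining.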

[9] = read-out: Human Leukocyte Antigen - DR isotype (HLADR), HLA-DRA (gene 3122); experiment: BSK_BE3C_HLADR: BioMAP Diversity Plus: BE3C Assay for Human Leukocyte Antigen - DR isotype (HLADR) Biomarker Activity (AID 2283032); conditions: primary human bronchial epithelial cells; actives raise or lower the signal
In short: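 ELISA read-out of HLA-DR on human lung bronchial epithelial primary cells, measured 24 h post-dosing. Both increases and decreases were scored relative to DMSO vehicle.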

[10] = read-out: Pselectin, SELP (gene 6403); experiment: BSK_4H_Pselectin: BioMAP Diversity Plus: 4H Assay for Pselectin Biomarker Activity (AID 2283026); conditions: primary human endothelial cells (HUVEC); actives raise or lower the signal
In short: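 ELISA read-out of P-selectin on human umbilical vein endothelium after 24 h of dosing. Values derive from bidirectional fitting relative to DMSO. Parallel SRB protein staining flagged overt cytotoxicity.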

Measured: AC50

CCn1nc(Cc2ccccc2)cc1C1CCN(C[C@H]2C[C@H](N(C)[C@@H](C(=O)O)C(C)C)C[C@@H]2c2cccc(F)c2)CC1
not listed: [10]
inactive: all other assays above

CC[C@H]1CC[C@H](NCc2cc3c(cc2OC)[C@H]2C[C@H]2C(=O)N3C)[C@H](c2ccccc2)N1
not listed: [10]
inactive: all other assays above

CCOCCOCCOCCO
not listed: [8] | [10]
inactive: all other assays above

O=c1[nH]c2ccc(S(=O)CCN3CCC(Cc4ccc(F)cc4)CC3)cc2o1 (configuration not stated)
active: [4] 3.97 µM | [7] 12.8 µM
not listed: [10]
inactive: all other assays above

CC(C)CCO
not listed: [8] | [10]
inactive: all other assays above

NC(=O)NO
not listed: [10]
inactive: all other assays above

Cn1c(=O)cc(Oc2ccc(F)cc2F)c2cnc(NCC(C)(C)O)nc21
active: [6] 4.61 µM
not listed: [10]
inactive: all other assays above

C1=CCCC=CCCC=CCC1
not listed: [8] | [10]
inactive: all other assays above

CCCCCCCCCCCCCCCO
active: [1] 36.8 µM | [3] 37.3 µM | [4] 36.1 µM | [6] 6.63 µM | [8] 36.8 µM
inactive: [2] | [5] | [7] | [9]

CC1(C)C(=O)N(Br)C(=O)N1Br
not listed: [10]
inactive: all other assays above

O=C(OC[C@H]1O[C@@H](OC(=O)c2cc(O)c(O)c(OC(=O)c3cc(O)c(O)c(O)c3)c2)[C@H](OC(=O)c2cc(O)c(O)c(OC(=O)c3cc(O)c(O)c(O)c3)c2)[C@@H](OC(=O)c2cc(O)c(O)c(OC(=O)c3cc(O)c(O)c(O)c3)c2)[C@@H]1OC(=O)c1cc(O)c(O)c(OC(=O)c2cc(O)c(O)c(O)c2)c1)c1cc(O)c(O)c(OC(=O)c2cc(O)c(O)c(O)c2)c1
inactive: [3] | [4] | [5] | [6]
active: [1] 9.7 µM | [2] 10.8 µM | [7] 3.15 µM | [9] 8.27 µM

COc1ccc(/C=C/S(=O)(=O)NC(=O)c2ccc(C)cc2Cl)cc1
not listed: [8] | [10]
inactive: all other assays above

CN(C)c1ccc(N=NS(=O)(=O)O)cc1
not listed: [10]
inactive: all other assays above

CC(=O)OCCC(C)C
not listed: [10]
inactive: all other assays above

CC(C)CCCCCCCOC(=O)CCCCC(=O)OCCCCCCCC(C)C
not listed: [10]
inactive: all other assays above

O=C1CCC(N2C(=O)c3ccccc3C2=O)C(=O)N1 (configuration not stated)
not listed: [8] | [10]
inactive: all other assays above

CCCN(C1CCN(C(=O)C2CCNCC2)CC1)[C@@H]1CCc2ccc(OC)cc2C1
not listed: [8] | [10]
inactive: all other assays above

CCCCC(CC)COC(=O)c1ccc(C(=O)OCC(CC)CCCC)cc1 (configuration not stated)
not listed: [2] | [8] | [10]
inactive: all other assays above

CCCCC(CC)COC(=O)CCCCCCCCC(=O)OCC(CC)CCCC (configuration not stated)
not listed: [10]
inactive: all other assays above

O=C(NS(=O)(=O)/C=C/c1ccccc1)c1ccc(F)cc1Cl
active: [9] 6.15 µM
not listed: [8] | [10]
inactive: all other assays above

O=C(CCCCCCCCc1cccnc1)N1CCC(C=C(c2ccccc2)c2ccccc2)CC1
inactive: [6]
active: [1] 8.88 µM | [3] 10.9 µM | [10] 6.41 µM | [4] 13.1 µM | [5] 34.2 µM | [7] 11.2 µM | [9] 17.6 µM

CC(C)(O)c1coc(S(=O)(=O)NC(=O)Nc2c3c(cc4c2CCC4)CCC3)c1
not listed: [10]
inactive: all other assays above

C=CCCCCCCCCC(=O)O
not listed: [8] | [10]
inactive: all other assays above

O=C(O)c1cccc(Oc2ccccc2)c1
not listed: [8] | [10]
inactive: all other assays above

CCN(C(=O)c1cc(C)cc(OC[C@H](C)Nc2ccncc2)c1)C(C)C
not listed: [10]
inactive: all other assays above
